The inhibition is the percentage by which the read-out fell short of the control.

The values below come from PubChem BioAssay AID488857 (Sanford-Burnham Center for Chemical Genomics, 2010).

The whole screen tested about 1,400 compounds, of which about 560 (40%) were called active.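 How the source made its calls: active means mean inhibition over duplicate tests at 10 µM above 50%; inactive means the rest.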 So high a share suggests a set chosen from earlier hits. Some of the results follow.

This test is described as follows: ASC/caspase-1 reporter retest in S. cerevisiae at one dose, specificity check for NALP1 project (AID 488857). As to conditions: S. cerevisiae ASC/Caspase-1, beta-galactosidase luminescence, 24 h; at 10 µM; hits give high values.
As to `CN(C)c1ccc(N=C/C=C2/N(C)c3ccccc3C2(C)C)cc1`, the inhibition is 56.5% (active).
The same measure for `CCCSc1nnc(C(C)C)n1N`: 26.2% (inactive); for `CCOC(=O)Nc1ccc2c(C)cc(=O)oc2c1`: 58.4% (active); for `Cc1ccc(Oc2ccccc2/C=N/O)cc1`: 51.9% (active).
As to `COc1ccccc1-c1nnc2sc(COc3ccc(Cl)cc3)nn12`, the inhibition is 56.9% (active).
The same measure for `O=C(CCl)Nc1cc(-c2ccccc2)nn1-c1ccccc1`: 78.5% (active); for `O=C(Cn1nnc2ccccc21)OCC(=O)c1ccc(Cl)cc1`: 39.8% (inactive); for `CCOC(=O)C1=Nc2ccccc2C1=[N+]=[N-]`: 46% (inactive).
The same measure for `Cc1ccc(NC(=O)CSC2=Nc3ccccc3C3CC=NN23)c(C)c1` (centres undefined): 56.6% (active); for `O=C1/C(=C/c2ccco2)Cc2ccccc21`: 48.4% (inactive).
Regarding `CCCCCOc1ccc(Br)cc1CSC(=N)N`, the inhibition is 59% (active).
The same measure for `CCCNC(=O)c1nnsc1S(=O)(=O)c1ccc(Cl)cc1`: 91% (active); for `Fc1ccc(Nc2ccnc(Nc3ccc(F)cc3)n2)cc1`: 46.8% (inactive); for `CCN(CC)S(=O)(=O)c1ccc2oc(C(=O)NC3CCCc4ccccc43)c(C)c2c1` (centres undefined): 23.3% (inactive).
With `O=c1ncn(-c2cccc(F)c2)c2ncccc12`, the inhibition is 35.6% (inactive).
Next, `CC(=O)c1ccc(S(=O)(=O)N2CCCC2)cc1`: 46.1% (inactive); `Clc1ccc2c(N/N=C/c3ccc(Br)cc3)ccnc2c1`: 55.6% (active).
With `c1ccc(-c2c[nH]c3[n+]2CCCCC3)cc1`, the inhibition was 52.4% (active).
Take `CCCCN(C)C(=O)c1nc2ccccn2c1CNCCCn1ncc2ccccc21`: the inhibition is 33.2% (inactive).
Next, `COc1ccc(C2SCC(=O)N2CCCN(C)C)cc1` (centres undefined): 39.6% (inactive).
The same measure for `COc1ccc(C2=NN3C(=O)c4c(ccc(OC)c4OC)C3C2)cc1` (centres undefined): 50.4% (active).
Next, `CCOc1cc(C(=O)OCC(=O)Nc2ncc(Cl)c(C)c2Cl)ccc1OCC(=O)N1CCOCC1`: 33.8% (inactive).
Regarding `CC1CN(S(=O)(=O)c2ccc(C(=O)Nc3nc(-c4cc5ccccc5o4)cs3)cc2)CC(C)O1` (centres undefined), the inhibition was 32.9% (inactive).
Turning to `CCNc1ccc(Br)cc(C(=O)/C=C/c2c(Cl)cccc2Cl)c1=O`, the inhibition was 42.6% (inactive).
The same measure for `COc1ccc(C2NCCc3c2[nH]c2ccccc32)cc1CSc1nc2ccccc2s1` (centres undefined): 50% (active); for `Cc1cccnc1NC(=O)c1ccccc1NC(=O)C(C)(C)C`: 41.2% (inactive).
The same measure for `CCOc1cc(CNCc2ccncc2)cc(Br)c1OCc1ccc(F)cc1`: 67.8% (active); for `Cc1ccc(NC(=O)c2cccc(S(=O)(=O)N(C)c3ccccc3)c2)cc1S(=O)(=O)N1CCOCC1`: 36.1% (inactive); for `COc1ccc(N2CCN(CCNC(=O)Nc3ccc(Cl)cc3)CC2)cc1`: 39.5% (inactive).
Next, `Cc1ccc(C(=O)/C=C/c2cn(CC(O)CN3CCOCC3)c3ccccc23)cc1` (centres undefined): 52.7% (active); `Clc1cccc(OCCN2CCN(CCOc3cccc(Cl)c3)CC2)c1`: 65.6% (active).
`N#Cc1ccc(-c2ccc(Cl)cc2)nc1SCC(=O)c1cccc(Cl)c1`: the inhibition was 25.2% (inactive).
Next, `CN(C)CCCN(C(=O)CCOc1ccccc1)c1nc2c(F)cccc2s1`: 56% (active); `CCCOc1ccc(C(=O)C(CN2CCCC2)c2ccccc2)cc1` (centres undefined): 48.7% (inactive); `Clc1ccc(OCCOCCN2CCc3ccccc3C2)c(Cl)c1`: 58.2% (active).
As for `Cc1cc(C(=O)COC(=O)c2ccc[nH]c2=O)c(C)n1-c1ccccc1`, the inhibition was 57.5% (active).
For `CC(/C=N/NC(=O)CCn1nnc2ccccc21)=C\c1ccccc1`, the inhibition was 42.8% (inactive).
The same measure for `Cc1ccc2occ(C(=O)c3ccco3)c(=O)c2c1`: 84% (active); for `CCCCCCNc1nc(NCc2ccco2)nc(OCC)n1`: 56.7% (active).
The same measure for `COc1ccc(NC(=O)CC2Sc3ncnn3C2=O)cc1` (centres undefined): 75.8% (active); for `CC(C)OC(=O)COc1ccc(-c2ccccc2)cc1`: 47.1% (inactive); for `CC(C)CC(=O)N1CCN(c2ccc([N+](=O)[O-])cc2Cl)CC1`: 39.9% (inactive).
Consider `Cc1cc(N2CCOCC2)n2ncc(-c3ccccc3)c2n1`, for which the inhibition was 71.5% (active).
The same measure for `Oc1c(CN2CCCCC2)cc(Br)c2cccnc12`: 49% (inactive).
The same measure for `CCOC(=O)c1c(C)[nH]c2c1-c1ccccc1C(=O)C2=O`: 26.6% (inactive); for `CC(=O)c1c(C)oc2c1C(=O)c1ccccc1C2=O`: 74.2% (active).
The same measure for `C=CCNC(=O)/C(C#N)=C/c1c(C)nn(-c2ccccc2)c1Cl`: 69.8% (active).
As for `CCOC(=O)CCCNC(=O)COC(=O)c1ccc(O)cc1`, the inhibition was 35.5% (inactive).
In the case of `CC1CCCN(CCC(=O)c2ccc(Br)cc2)C1` (centres undefined), the inhibition is 45.8% (inactive).
The same measure for `CCN1CCN(C(=O)N[C@@H](C(=O)N[C@@H]2C(=O)N3[C@@H]2SC(C)(C)[C@@H]3C(=O)O)c2ccccc2)C(=O)C1=O`: 39.1% (inactive).
Next, `Cc1ccc(NC(=O)Cn2cccc2)c(C)c1`: 28.5% (inactive); `O=C(CCNC(=O)c1ccccc1Cl)Nc1ccc2c(c1)OCO2`: 34.6% (inactive).
The same measure for `NC(C(=O)O)C1CC(Cl)=NO1` (centres undefined): 59.1% (active).
Turning to `O=[N+]([O-])c1ccc(-c2ccn[nH]2)o1`, the inhibition is 36% (inactive).
`c1csc(CNc2nc3ccccc3n2CCN2CCOCC2)c1`: the inhibition was 35.6% (inactive).
The same measure for `CCOc1ccccc1N/C=C(\C#N)c1nc2ccccc2n1C`: 26.1% (inactive).
The same measure for `CCOCCCn1c(=NC(C)=O)c(C(=O)OCC)cc2c(=O)n3ccccc3nc21`: 19.2% (inactive); for `O=C(COc1ccc(Br)cc1Br)NC(=S)Nc1cccc(CO)c1`: 59.8% (active); for `Cc1cc(Nc2ccccc2)nn1C(=O)c1ccccc1`: 58% (active).
On to `Cc1ccc(S(=O)(=O)NC2=NCN(CCOC(=O)c3ccc([N+](=O)[O-])cc3)CN2)cc1`, for which the inhibition was 14.1% (inactive).
The same measure for `CCN(C(=O)c1ccco1)c1nnc(-c2ccc(OC)cc2)s1`: 51% (active).
The same measure for `CC1CCCC/C1=N\Nc1ccc(S(N)(=O)=O)cc1[N+](=O)[O-]` (centres undefined): 25.7% (inactive); for `COc1ccc(OC)c(NC(=O)c2sc3nc(Cc4ccccc4)cc(C(F)(F)F)c3c2N)c1`: 40.6% (inactive).
The same measure for `CCCOc1ccc(C(=O)NC(C)C(=O)O)cc1` (centres undefined): 40.4% (inactive).
As to `CSc1ccc(/C=C/C(=O)c2ccc(O)cc2)cc1`, the inhibition was 81.2% (active).
Next, `N=c1ccn(Cc2ccc(Cl)cc2Cl)cc1`: 38% (inactive); `Cc1ccc(/C(COc2ccccc2O)=N\O)cc1`: 47.8% (inactive).
The same measure for `Cc1nc(NC(=O)CCc2ccccc2)ccc1Br`: 63.3% (active); for `Cc1ccc(C)c(NC(=O)CSc2nnc(-c3ccccc3)o2)c1`: 45.4% (inactive); for `CCCCNc1nc2ccccc2[nH]1`: 31.2% (inactive).
The same measure for `Cc1ccc(/C(N)=N/OC(=O)c2ccc3c(c2)OCO3)cc1`: 86.8% (active); for `CC(C)(C)n1nc(-c2ccc(F)cc2)c2c(N)ncnc21`: 97.5% (active).
For `COc1cccc(CN2CCC(C(=O)N3CCN(c4ccccc4F)CC3)CC2)c1OC`, the inhibition is 32.3% (inactive).
Next, `CCOC(=O)C1CCCN(C2CC(=O)N(c3cccc(C(F)(F)F)c3)C2=O)C1` (centres undefined): 42.8% (inactive).
The same measure for `Cc1ccc(NC(=S)Nc2ccc(Cl)c(Cl)c2)c(OC(F)F)c1`: 45.8% (inactive).
The same measure for `CN(C)CCN(C(=O)/C=C/c1cccs1)c1nc2c(F)cc(F)cc2s1`: 65.1% (active); for `O=[N+]([O-])c1cc2oc3c(c2c(C=NCc2ccccc2)c1O)CCCC3`: 42.5% (inactive); for `O=C(Nc1nc(-c2ccco2)c(-c2ccco2)s1)C1CCC1`: 45.5% (inactive).
With `COc1ccc(NCc2ccc([N+](=O)[O-])s2)cc1`, the inhibition is 30.4% (inactive).
Next, `Cc1cccc(Oc2nc(CN3CCOCC3)nc3sc4c(c23)CCCC4)c1`: 75.2% (active).
Next, `Cc1cccc(N=C2NC(=O)/C(=C\c3cccs3)S2)c1`: 62.8% (active); `Cc1c(-c2nc(N)nc(Nc3ccccc3)n2)oc2ccccc12`: 45.6% (inactive).
The same measure for `C=C1SC(Nc2c(C)cccc2C)=NC12CCCCC2`: 47.3% (inactive); for `O=C(Nc1ccon1)c1cc2ccccc2oc1=O`: 30.9% (inactive).
Consider `O=C(CON=C1c2ccccc2-c2ccccc21)NC12CC3CC(CC(C3)C1)C2`, for which the inhibition is 33% (inactive).
Next, `Cc1cc(Cl)c(OCCOCCN2CCC(C)CC2)c(Br)c1`: 53.7% (active); `O=C(CCNc1n[nH]c(=O)[nH]c1=O)N/N=C/c1ccc(C(F)(F)F)cc1`: 23.2% (inactive); `COc1ccc2[nH]c3c(C)c4ccncc4c(C)c3c2c1`: 98.8% (active).
Next, `CN1C/C(=C/c2ccncc2)C(=O)/C(=C/c2ccncc2)C1`: 26.9% (inactive); `O=C(COc1ccccc1Cl)NCCC1=CCCCC1`: 48.4% (inactive).
The same measure for `O=[N+]([O-])c1ccc2cn(-c3ccccc3)nc2c1`: 41.1% (inactive); for `CCCCOC(=O)Oc1ccc2c(=O)c(Oc3cc(C)cc(C)c3)coc2c1`: 54.9% (active).
As to `CCN(CC)c1ccc(N=Cc2ccc([N+](=O)[O-])o2)cc1`, the inhibition was 69.8% (active).
Next, `COC(=O)c1ccccc1NC(=O)C1CCN(C(=O)c2cc(OC)cc(OC)c2)CC1`: 34.1% (inactive); `O=C(/C=C/c1ccccc1)N1CCC(c2ccccc2)C1` (centres undefined): 62.6% (active).
For `CCCCN(Cc1ccccc1)C(=O)C1CCN(Cc2sccc2C)CC1`, the inhibition was 45.2% (inactive).
The same measure for `CCOc1ccc(NC(=O)/C=C/c2ccccc2)c([N+](=O)[O-])c1`: 29.2% (inactive); for `Cn1cnc([N+](=O)[O-])c1S(=O)(=O)c1ccc(Cl)cc1`: 13.2% (inactive); for `O=C(NC1CCCC1)c1ccc(CN2CCOCC2)cc1`: 45.1% (inactive).
Consider `CCn1c(C)[n+](CC(O)COCC2CC=CCC2)c2ccccc21` (centres undefined), for which the inhibition was 41.3% (inactive).
The same measure for `O=C(c1ccc2c(Cl)c3c(nc2c1)CCCC3)N1CCN(c2ccc(F)cc2)CC1`: 61.5% (active); for `CC(CC(=O)Nc1cccc(Cl)c1)c1ccccc1` (centres undefined): 50% (active).
The same measure for `CC1(C)CC(=O)c2c(-c3cccs3)n[nH]c2C1`: 44.1% (inactive).
Next, `C=C(C)C1Cc2c(C)nn(-c3ccccn3)c2C1` (centres undefined): 36.1% (inactive).
